# Results: ChEMBL document CHEMBL3988442, “University of Dundee, Small-Polar-MMV Screening Library” (2021)
# Screen size: about 69,000 compounds; about 420 (0.61%) showed an effect of 50% or more. The list comes from a sample in which strong results are over-represented; it also holds similar structures and randomly drawn compounds.
# Target: T1, Histidine--tRNA ligase (Leishmania infantum) (UniProt A4I591)
# T1 sequence (whole entry): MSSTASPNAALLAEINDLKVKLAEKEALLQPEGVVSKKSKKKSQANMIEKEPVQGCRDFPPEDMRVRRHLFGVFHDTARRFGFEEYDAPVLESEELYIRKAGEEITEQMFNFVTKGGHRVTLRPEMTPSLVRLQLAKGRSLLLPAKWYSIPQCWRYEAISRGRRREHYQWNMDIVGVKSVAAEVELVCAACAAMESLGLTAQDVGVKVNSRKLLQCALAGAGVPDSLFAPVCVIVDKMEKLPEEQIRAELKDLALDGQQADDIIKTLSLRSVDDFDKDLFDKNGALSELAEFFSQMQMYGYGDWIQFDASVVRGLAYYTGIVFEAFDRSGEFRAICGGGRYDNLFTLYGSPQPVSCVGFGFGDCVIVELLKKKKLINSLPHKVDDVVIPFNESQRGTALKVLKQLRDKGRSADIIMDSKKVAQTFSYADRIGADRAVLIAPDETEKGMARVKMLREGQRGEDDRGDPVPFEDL
# Assay: Leishmania infantum Histidine tRNA synthetase (LdHisRS)
# Type: functional
# Design: scale not given: in the data most compounds retested in dose-response had high values
# Settings: 30 µM
row,SMILES,Percent Effect [%]
1,Cn1nc2c(cc1=O)CN(Cc1nc3ccccc3c(=O)[nH]1)CC2,24.7
2,Cc1cc(O)ncc1NS(=O)(=O)c1cccc(F)c1F,95.2
3,O=S(=O)(N1CCCC1)N1C[C@@H](c2cccc(F)c2)[C@@H]2NCCCCC[C@H]21,-7.37
4,COC[C@@]12CC[C@@H](N3CCOCC3)C[C@H]1CCN(c1cc(C)ccn1)C2,19.4
5,CN(CCN1CCOCC1)C(=O)CCCc1ccccc1,11.4
6,CCC(=O)Nc1ccc2c(c1)C1(CCOCC1)CN2CCF,22.5
7,CCN(CC)CCNC(=O)CCc1c(C)nn(-c2ccc(Cl)cc2)c1C,7.92
8,O=C1NC(c2ccccc2)=N[C@@]12CC[C@@H]1CN(Cc3ccncc3)C[C@@H]12,25
9,COCC(=O)N[C@H]1C[C@H]2C(=O)NC[C@@H](CCC(=O)NC3CC3)N2C1,5.56
10,CC(C)CNc1nc(C(=O)/N=c2\[nH]nc(C(C)(C)C)s2)cs1,1.91
11,COc1ccc(CC(=O)N2CC[C@@H]3NC(=O)CC[C@@H]32)cc1,8.77
12,O=C([C@@H]1COC[C@H]2CN(C3CCOCC3)C[C@H]21)N1CCOCC1,30.6
13,CC(=O)N1CC[C@H]2OCC[C@@]2(C(=O)NCc2ccco2)C1,13.2
14,O=C(Cc1ccco1)N1C[C@H]2CCC[C@@]2(COCC2CC2)C1,20
15,Cn1cccc(NC(=O)NCc2cccc(CO)c2)c1=O,55
16,Cn1cc(NC(=O)N2CCCC2c2cccnc2)ccc1=O (stereo not given),100
17,Cc1ccccc1C(=O)NCc1ccc(N2CCNC(=O)C2)cc1,44.2
18,COc1ccc(C(=O)N2CCN(c3cc(CCN)nc(C)n3)CC2)cc1,50.4
19,Cc1nc(CN2CCCC2c2ccsc2)nc2ccccc12 (stereo not given),54
20,CCn1nc2c(cc1=O)CN(Cc1coc(-c3ccccc3)n1)CC2,14.9
21,Cn1nc2c(cc1=O)CN(CC(=O)Nc1nncs1)CC2,6.06
22,CS(=O)(=O)N1C[C@@H]2CC[C@H](C1)N(Cc1cscn1)C2=O,15.2
23,c1cnc(N2CCO[C@H]3[C@H](OCC4CC4)CC[C@@H]32)nc1,8.11
24,CC1CCN(Cc2ccccc2CNC(=O)C2CNC(=O)N2)CC1 (stereo not given),5.18
25,c1ccc(CN2C[C@@H]3CC[C@H](C2)N(Cc2nnc(C4CC4)o2)C3)cc1,34
26,Nc1nc(CC(=O)N2CCCC(CCc3cccc(F)c3)C2)cc(=O)[nH]1 (stereo not given),78.3
27,O=C(O)c1ccccc1C1CCN(C2CCN(c3ccccc3)CC2)C1 (stereo not given),22.7
28,O=C(c1cnccn1)N1CCN2C[C@H](OCc3ccccc3)C[C@H]2C1,15.1

row,SMILES,Percent Effect [%]
1,Cn1ccc(NC(=O)Cc2cccc(F)c2)n1,15.4
2,Cc1ccc2c(c1)C1(CC2)CCN(c2nncs2)CC1,24.8
3,CCC1CN(CCNC(C)=O)CCN1CCOC (stereo not given),4.76
4,Cn1nc2c(cc1=O)CN(Cc1nc(-c3ccco3)no1)CC2,91.4
5,Cc1nnc(N2CCc3cncnc3C2)c(C#N)c1C,65.3
6,O=C1[C@H]2CN(S(=O)(=O)c3cccs3)C[C@H]2CN1CC1CC1,21.4
7,Cc1nnc([C@@H]2CC[C@@H]3[C@@H](CCN3C3CCC3)O2)o1,5.26
8,Cc1nc(CN2C[C@@H]3CN(C(=O)c4cnccn4)C[C@@H]3C2=O)cs1,2.94
9,COc1ccc(CN2CCO[C@@H]3C[C@@H](C(=O)NC(C)C)C[C@H]32)cc1,25
10,O=C1CC(c2ccc(C(=O)O)cc2)c2ncn(-c3ccccc3Cl)c2N1 (stereo not given),45
11,CC(=O)N1CCCCC[C@@H]2[C@@H]1[C@H](c1cccc(F)c1)CN2CCC(N)=O,13
12,O=C(c1ccoc1)N1C[C@@H]2OCCN(c3ncccn3)[C@@H]2C1,15.3
13,Cc1noc(C)c1CNc1cccc(C(=O)N2CCCC(O)C2)c1 (stereo not given),27.4
14,CC(O)c1cccc(-n2c(CCC(=O)O)nc3ccccc32)c1 (stereo not given),40
15,O=C(CCc1n[nH]c2c1CCCC2)N1C[C@@H]2CC[C@H](C1)N(CC1CC1)C2,56.5
16,CCCn1nc2c(cc1=O)CN(Cc1nnc(C3CC3)o1)CC2,24.5
17,OC[C@H]1CC[C@]2(CC1)CN(Cc1ccsc1)Cc1ccccc1O2,16.5
18,c1cc(CN2CCCCC2)cc(NCc2cc[nH]n2)c1,15.8
19,Cc1cccc(CN2C(=O)CO[C@@H]3CN(Cc4nccn4C)C[C@H]32)c1,17.3
20,COc1cc(N2C[C@H](C(=O)N3CCCC3)[C@@H]3CCO[C@@H]3C2)ncn1,8.06
21,O=C(O)[C@@]12CN(c3cnccn3)C[C@@H]1CN(C1CCCC1)C2,21
22,Nc1ccnc(-c2cc(NC3CCNCC3)nc3[nH]ccc23)c1,41
23,CC(CCc1ccccc1)NC(=O)Nc1cnn(CC(N)=O)c1 (stereo not given),24.3
24,O=C(c1ncccn1)N1C[C@@H]2COC[C@]2(c2nnc(C3CC3)o2)C1,20.6
25,COc1ccc(CN2C[C@@H]3OCCN(CCN4CCCC4)[C@@H]3C2)cc1,0.917
26,O=C1CC(c2ccc(C(=O)O)cc2)c2ncn(-c3ccc(Cl)cc3)c2N1 (stereo not given),55
27,CNc1cc(C)nc(-c2cc(NC)nc3[nH]ccc23)n1,-2.04
